Test results: PubChem BioAssay (NCI)
Compounds without any hit were thinned out: in the full panel of roughly 79,000, 15% have a hit. Active and inactive are the calls of the source. Rule as the data show it: active = growth inhibition above about 70%; inactive = the rest.

Experiments:
[1] = NCI Yeast Anticancer Drug Screen. Data for the wt1 strain (AID 149);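 also: 0% = growth of vehicle-treated wt1 cultures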; conditions: S. cerevisiae wt1 strain (SPY 50644) growth inhibition, stronger effect = higher value
Outline: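 Using yeast strain wt1, compound-induced growth inhibition was determined against vehicle-treated cultures.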

[2] = NCI Yeast Anticancer Drug Screen. Data for the rad50EPP+ strain (AID 151);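 also: 0% = growth of vehicle-treated control cultures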; conditions: S. cerevisiae rad50 mutant strain, stronger effect = higher value
Outline: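 Measured: growth inhibition of rad50EPP+ yeast. Reference: vehicle-treated controls. Screen uses strains with defined genetic alterations in DNA damage repair or cell cycle control.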

[3] = NCI Yeast Anticancer Drug Screen. Data for the mgt1 strain (AID 153); conditions: S. cerevisiae mgt1 mutant growth inhibition, stronger effect = higher value
Outline: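 Compounds were applied to mgt1 mutant yeast, and growth was then compared against vehicle-treated control cultures to give percent inhibition.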

[4] = NCI Yeast Anticancer Drug Screen. Data for the rad50 strain (AID 155);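 also: 0% = growth of vehicle-only cultures of the same strain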; conditions: S. cerevisiae rad50 strain growth inhibition, stronger effect = higher value
Outline: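 Relative growth inhibition (compound vs vehicle) was measured in yeast with a defined repair-gene alteration.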

[5] = NCI Yeast Anticancer Drug Screen. Data for the mec2-1 strain (AID 157); conditions: S. cerevisiae mec2-1 strain, stronger effect = higher value
Outline: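 Compounds were applied to mec2-1 yeast cells. Their growth was then compared with that of vehicle-treated cultures to give growth inhibition.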

[6] = NCI Yeast Anticancer Drug Screen. Data for the rad14 strain (AID 159);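 also: 0% = growth of vehicle-treated control cultures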; conditions: S. cerevisiae rad14 strain growth inhibition, stronger effect = higher value
Outline: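 Screen for anticancer potential: a yeast strain altered in DNA damage repair is grown with compound, and reduced growth is quantified against vehicle controls.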

[7] = NCI Yeast Anticancer Drug Screen. Data for the sgs1 mgt1 strain (AID 161);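 also: 0% = growth of cultures given vehicle only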; conditions: S. cerevisiae sgs1 mgt1 strain, stronger effect = higher value
Outline: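 Growth of a repair-deficient yeast mutant was monitored after compound treatment and expressed as inhibition relative to vehicle-treated cultures.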

[8] = NCI Yeast Anticancer Drug Screen. Data for the CLN2oe strain (AID 163);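 also: 0% = growth of vehicle-only control cultures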; conditions: S. cerevisiae CLN2oe strain, stronger effect = higher value
Outline: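 Cells of an engineered yeast line with disturbed cell-cycle regulation are treated with compound. Inhibition of growth is then calculated relative to the vehicle-treated reference.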

[9] = NCI Yeast Anticancer Drug Screen. Data for the cln2 rad14 strain (AID 165);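 also: 0% = growth equal to vehicle treated cultures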; conditions: S. cerevisiae cln2 rad14 strain, stronger effect = higher value
Outline: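 Strain: cln2 rad14 yeast, altered in cell cycle control and DNA damage repair. Read-out: growth inhibition vs vehicle.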

[10] = NCI Yeast Anticancer Drug Screen. Data for the bub3 strain (AID 167); conditions: S. cerevisiae bub3 mutant strain, stronger effect = higher value
Outline: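 Screening used yeast with an engineered genetic alteration affecting cell cycle control. Compound-exposed cultures were compared with vehicle cultures, and reduced growth was taken as inhibition.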

[11] = NCI Yeast Anticancer Drug Screen. Data for the wt2 strain (AID 169);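 also: 0% = growth of vehicle-treated yeast cultures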; conditions: S. cerevisiae wt2 strain growth inhibition, stronger effect = higher value
Outline: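 Growth of compound-treated yeast is measured and expressed as inhibition relative to vehicle-only controls.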

[12] = NCI Yeast Anticancer Drug Screen. Data for the mlh1 strain (AID 171);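 also: 0% = growth of vehicle-treated control cultures of the same strain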; conditions: S. cerevisiae mlh1 strain growth inhibition, stronger effect = higher value
Outline: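 Test agents were incubated with yeast bearing a defined DNA damage repair or cell cycle control alteration; values are growth inhibition normalised to vehicle-treated cultures.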

[13] = NCI Yeast Anticancer Drug Screen. Data for the sgs1 strain (AID 173);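 also: 0% = growth of vehicle-only control cultures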; conditions: S. cerevisiae sgs1 mutant, stronger effect = higher value
Outline: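 Strain with an altered DNA repair or cell cycle pathway exposed to compound. Growth then measured. Value = inhibition versus vehicle control.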

[14] = NCI Yeast Anticancer Drug Screen. Data for the mlh1 rad18 strain (AID 175); conditions: S. cerevisiae mlh1 rad18 strain growth inhibition, stronger effect = higher value
Outline: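 A repair-deficient yeast strain is exposed to test compound, and growth is scored relative to vehicle-treated controls.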

[15] = NCI Yeast Anticancer Drug Screen. Data for the rad18 strain (AID 177); conditions: S. cerevisiae rad18 mutant growth inhibition, stronger effect = higher value
Outline: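 DNA-repair-defective yeast; compound treatment; growth inhibition scored against vehicle.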

[16] = at 5.0 µM (retest, dose inferred, filed as 0.5)
[17] = at 50.0 µM (retest, dose inferred, filed as 5.0)

Measured: growth inhibition

CCN(CC)C(=S)SC(=S)N(CC)CC
active: [1]; at 33.0 µM 92% | [1]; at 100.0 µM 99% | [2]; at 33.0 µM 91% | [2]; at 100.0 µM 99% | [3]; at 33.0 µM 95% | [3]; at 100.0 µM 98% | [4]; at 33.0 µM 79% | [4]; at 50.0 µM 90% | [4]; at 100.0 µM 97% | [5]; at 33.0 µM 97% | [5]; at 50.0 µM 93.7% | [5]; at 100.0 µM 97% | [6]; at 33.0 µM 99% | [6]; at 100.0 µM 98% | [7]; [17] 87% | [7]; at 50.0 µM 92.8% | [8]; at 100.0 µM 98% | [10]; at 50.0 µM 91.4% | [10]; at 100.0 µM 97% | [11]; at 33.0 µM 98% | [11]; at 100.0 µM 99% | [12]; at 33.0 µM 88% | [12]; at 100.0 µM 98% | [13]; at 33.0 µM 90% | [13]; at 100.0 µM 98% | [14]; [17] 73% | [14]; at 50.0 µM 92% | [15]; at 33.0 µM 95% | [15]; at 100.0 µM 98%
inactive: [1]; at 1.2 µM -25% | [1]; at 3.7 µM -16% | [1]; at 11.0 µM 28% | [2]; at 1.2 µM -1% | [2]; at 3.7 µM 7% | [2]; at 11.0 µM 37% | [3]; at 1.2 µM -42% | [3]; at 3.7 µM -43% | [3]; at 11.0 µM 16% | [4]; at 1.2 µM -15% | [4]; at 3.7 µM 15% | [4]; [16] 10% | [4]; at 11.0 µM 29% | [4]; [17] 46% | [5]; at 1.2 µM -34% | [5]; at 3.7 µM -10% | [5]; [16] 6% | [5]; at 11.0 µM 32% | [5]; [17] 48% | [6]; at 1.2 µM -31% | [6]; at 3.7 µM -4% | [6]; at 11.0 µM 34% | [7]; [16] -9% | [8]; at 1.2 µM 0% | [8]; at 3.7 µM -8% | [8]; at 11.0 µM 18% | [8]; at 33.0 µM 63% | [9]; [16] -15% | [9]; [17] 18% | [9]; at 50.0 µM 40.2% | [10]; at 1.2 µM -25% | [10]; at 3.7 µM -21% | [10]; [16] 0% | [10]; at 11.0 µM -22% | [10]; at 33.0 µM 27% | [10]; [17] 58% | [11]; at 1.2 µM -21% | [11]; at 3.7 µM 32% | [11]; at 11.0 µM 60% | [12]; at 1.2 µM -38% | [12]; at 3.7 µM -48% | [12]; at 11.0 µM -6% | [13]; at 1.2 µM -43% | [13]; at 3.7 µM -18% | [13]; at 11.0 µM 44% | [14]; [16] 14% | [15]; at 1.2 µM -26% | [15]; at 3.7 µM 6% | [15]; at 11.0 µM 53%

CC(=O)/C=C/c1cc([N+](=O)[O-])ccc1O
active: [2]; at 33.0 µM 78% | [2]; at 100.0 µM 95% | [4]; at 33.0 µM 83% | [4]; [17] 85% | [4]; at 50.0 µM 86% | [4]; at 100.0 µM 97% | [5]; at 33.0 µM 96% | [5]; [17] 89% | [5]; at 50.0 µM 90.5% | [5]; at 100.0 µM 99% | [6]; at 33.0 µM 97% | [6]; at 100.0 µM 98% | [7]; [17] 87% | [7]; at 50.0 µM 88.9% | [8]; at 33.0 µM 86% | [8]; at 100.0 µM 98% | [9]; [17] 87% | [10]; at 33.0 µM 95% | [10]; [17] 92% | [10]; at 100.0 µM 98% | [11]; at 33.0 µM 76% | [11]; at 100.0 µM 98% | [12]; at 33.0 µM 98% | [12]; at 100.0 µM 99% | [13]; at 33.0 µM 94% | [13]; at 100.0 µM 98% | [14]; [17] 97% | [14]; at 50.0 µM 85.1% | [15]; at 33.0 µM 74% | [15]; at 100.0 µM 97%
inactive: [2]; at 1.2 µM -27% | [2]; at 3.7 µM -4% | [2]; at 11.0 µM 30% | [4]; at 1.2 µM -22% | [4]; at 3.7 µM -20% | [4]; [16] 7% | [4]; at 11.0 µM -5% | [5]; at 1.2 µM -5% | [5]; at 3.7 µM -25% | [5]; [16] 0% | [5]; at 11.0 µM 29% | [6]; at 1.2 µM -30% | [6]; at 3.7 µM -22% | [6]; at 11.0 µM 9% | [7]; [16] 12% | [8]; at 1.2 µM -5% | [8]; at 3.7 µM 3% | [8]; at 11.0 µM 23% | [9]; [16] 36% | [9]; at 50.0 µM 46.5% | [10]; at 1.2 µM -28% | [10]; at 3.7 µM -18% | [10]; [16] 21% | [10]; at 11.0 µM 11% | [10]; at 50.0 µM 49.7% | [11]; at 1.2 µM -31% | [11]; at 3.7 µM -32% | [11]; at 11.0 µM -23% | [12]; at 1.2 µM -6% | [12]; at 3.7 µM 3% | [12]; at 11.0 µM 33% | [13]; at 1.2 µM -28% | [13]; at 3.7 µM -24% | [13]; at 11.0 µM 9% | [14]; [16] 24% | [15]; at 1.2 µM -51% | [15]; at 3.7 µM -47% | [15]; at 11.0 µM -23%

CC(C)OC(=O)NNc1cccc(Cl)c1
inactive: [1]; at 1.2 µM 1% | [1]; at 3.7 µM 8% | [1]; at 11.0 µM 35% | [2]; at 1.2 µM 6% | [2]; at 3.7 µM 33% | [3]; at 1.2 µM 0% | [3]; at 3.7 µM 7% | [4]; at 1.2 µM 4% | [4]; at 3.7 µM 26% | [4]; [16] 13% | [5]; at 1.2 µM 0% | [5]; at 3.7 µM 11% | [5]; [16] 21% | [5]; at 11.0 µM 55% | [6]; at 1.2 µM 4% | [6]; at 3.7 µM 12% | [7]; [16] 27% | [8]; at 1.2 µM -7% | [8]; at 3.7 µM -6% | [8]; at 11.0 µM 17% | [8]; at 33.0 µM 53% | [9]; [16] 51% | [10]; at 1.2 µM 3% | [10]; at 3.7 µM 44% | [12]; at 1.2 µM -1% | [12]; at 3.7 µM 4% | [12]; at 11.0 µM 55%
active: [1]; at 33.0 µM 95% | [1]; at 100.0 µM 96% | [2]; at 11.0 µM 93% | [2]; at 33.0 µM 98% | [2]; at 100.0 µM 98% | [3]; at 11.0 µM 87% | [3]; at 33.0 µM 98% | [3]; at 100.0 µM 99% | [4]; at 11.0 µM 98% | [4]; at 33.0 µM 98% | [4]; [17] 95% | [4]; at 50.0 µM 96.1% | [4]; at 100.0 µM 97% | [5]; at 33.0 µM 96% | [5]; [17] 96% | [5]; at 50.0 µM 99.2% | [5]; at 100.0 µM 98% | [6]; at 11.0 µM 76% | [6]; at 33.0 µM 98% | [6]; at 100.0 µM 98% | [7]; [17] 98% | [7]; at 50.0 µM 96.8% | [8]; at 100.0 µM 84% | [9]; [17] 99% | [9]; at 50.0 µM 97.8% | [10]; [16] 83% | [10]; at 11.0 µM 98% | [10]; at 33.0 µM 98% | [10]; [17] 98% | [10]; at 50.0 µM 99% | [10]; at 100.0 µM 98% | [12]; at 33.0 µM 98% | [12]; at 100.0 µM 99%
